Active and inactive are the calls of the source.

A short description of the first experiment: small-molecule microarray binders of probe aCHRDL2, primary screen, biochemical, biotinylated probe, 635/667 nm fluorescence (AID 1100). The following applies: higher = more signal.
In turn, `COc1ccc(COC(=O)NN=C2C[C@@H](O)[C@@H](O)[C@@H]3[C@@H]4C(=O)N(Cc5ccccc5)C(=O)[C@@H]4CC[C@H]23)cc1` had a composite z-score of 1.39. Compound `CO[C@H]1COC(=O)[C@@H](C)COC(=O)[C@@H](OCc2ccccc2)C=C[C@@H]1C` came in with a composite z-score of -0.514.

`COc1ccc(O[C@H]2C=C[C@@H](c3ccccc3)O[C@@H]2CON=C(C)CCN2CCc3nc(-c4ccccc4)c(-c4ccccc4)cc3C2)cc1` returned a composite z-score of -0.0652. Still for that read-out and setting: in the case of `CCN1C(=O)[C@H]2[C@H]3[C@H](O)[C@H](O)CC(=O)[C@H]3CC[C@H]2C1=O` it was -0.721; in that of `CCCNC(=O)OC[C@H]1O[C@H](CCON=C(C)C)C=C[C@@H]1Oc1ccc(OC)cc1`, 0.707. On the same count and under the same terms, then `CCOC(=O)NN=C1C[C@@H](O)[C@@H](O)[C@@H]2[C@@H]3C(=O)N(c4ccc(F)cc4F)C(=O)[C@@H]3CC[C@@H]12`, with -0.364; and `C[n+]1ccc(-c2ccc(CO)cc2)cc1`, with 0.808.

Another experiment can be described thus: splicing luciferase reporter signal modulators, primary screen, spliceosome inhibition project, cell-based, HEK293, splice +/- reporter (AID 1101).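 Also: HEK293 cells carrying a splicing-competent luciferase reporter gene; test concentration not given here.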 The following applies: luminescence, 24 h, higher = more signal, called active from +8 up or from −8 down. Background: A reporter such as luciferase makes a cellular process visible.
On to `CO[C@H]1COC(=O)CC=C[C@H](C)[C@@H](OC)COC(=O)[C@@H](C)NC(=O)CC=C[C@@H]1C`, for which the z-score was -0.653 (inactive). The same measure, in the same setting: then `CCOC(=O)[C@H](Cc1ccccc1)NC(=O)OC1CC(CCC2CC(CC)=NO2)OC2(CCCC(COC(=O)NCCC(C)C)O2)C1` (stereo partly drawn), with 0.667 (inactive). Same read-out and setting: in the case of `CC(C)CON=C1C[C@@H](O)[C@@H](O)[C@@H]2[C@@H]3C(=O)N(c4ccc(F)cc4F)C(=O)[C@@H]3CC[C@H]12` it was -0.972 (inactive). On the same count and under the same terms, then `CC(C)(C)N1C(=O)[C@H]2[C@H]3[C@H](O)[C@H](O)CC(=NO[C@@H]4O[C@H](CO)[C@@H](O)[C@H](O)[C@H]4O)[C@H]3CC[C@H]2C1=O`, with 0.543 (inactive). On to `COC(=O)C=CCCc1coc(C=CCNC(=O)OC)n1`, for which the z-score was 0.183 (inactive). Same read-out and setting: in the case of `Cc1ccc(S(=O)(=O)OC[C@H]2CN3[C@H](c4ccc(Br)cc4)[C@@H](C)CC[C@H]3C(=O)O2)cc1` it was -0.649 (inactive). The same measure, in the same setting: then `CO[C@@H]1COC(=O)[C@@H](C)NC(=O)CC=C[C@@H](C)[C@H](NS(=O)(=O)c2ccc(C)cc2)COC(=O)[C@H](C)NC(=O)CC=C[C@H]1C`, with 0.347 (inactive). As to `COC(=O)[C@H](C)NC(=O)CCC1CC(OC(=O)NCc2ccc3c(c2)OCO3)CC2(CCCC(COC(=O)NCC3CCCCC3)O2)O1` (stereo partly drawn), the z-score was 0.507 (inactive). Same read-out and setting: then `C#CCCCON=C1C[C@@H](O)[C@@H](O)[C@@H]2[C@@H]3C(=O)N(C(C)(C)C)C(=O)[C@@H]3CC[C@H]12`, with 0.233 (inactive); and `CCOC(=O)NN=C1C[C@@H](O)[C@@H](O)[C@@H]2[C@@H]3C(=O)N(C(C)(C)C)C(=O)[C@@H]3CC[C@H]12`, with -0.626 (inactive).

`C[C@H]1COC(=O)[C@@H]2CCCN2C(=O)[C@@H](C)COC(=O)[C@H](Cc2ccccc2)NC1=O`: the z-score is 0.282 (inactive). On to `CCOC(=O)NN=C1C[C@@H](O)[C@@H](O)[C@@H]2[C@@H]3C(=O)N(c4cccc(Oc5ccccc5)c4)C(=O)[C@@H]3CC[C@H]12`, for which the z-score is -0.652 (inactive). On the same count and under the same terms, then `CCOC(=O)C1=NO[C@@]2(C=C(Br)C3(OCCCO3)[C@H]3O[C@H]32)C1`, with 0.0671 (inactive); and `CO[C@@H]1COC(=O)[C@H](CCSC)NC(=O)CC=C[C@@H](C)COC(=O)CCC[C@H]1C`, with -0.433 (inactive); and `CCOC(=O)[C@H](Cc1ccccc1)NC(=O)CCC1CC(OC(=O)NCc2cccc3ccccc23)CC2(CCCC(COC(=O)NCCC(C)C)O2)O1` (stereo partly drawn), with -1.74 (inactive).

In the case of `CC[C@@H](c1ccccc1)n1c(=O)n2n(c1=O)[C@H]1[C@H](O)[C@@H]3O[C@@H]3C(=O)[C@H]1CC2`, the z-score was 0.797 (inactive). The same measure, in the same setting: in the case of `CCc1cc2c(nc1CC)CCN(CCC(C)=NO[C@H](C)c1cn([C@H](CO)Cc3ccccc3)nn1)C2` it was -0.0554 (inactive); in that of `CCOC(=O)[C@H](CC(C)C)NC(=O)CCC1CC(OC(=O)NCc2ccc3c(c2)OCO3)CC2(CCCC(COC(=O)NCC(c3ccccc3)c3ccccc3)O2)O1` (stereo partly drawn), 0.907 (inactive); in that of `CCOC(=O)CCN1C(=O)[C@H]2[C@H]3[C@H](O)[C@H](O)CC(=NOCC(C)C)[C@H]3CC[C@H]2C1=O`, 0.108 (inactive).

In the case of `O=C1[C@H]2[C@H]3[C@H](O)[C@H](O)CC(=NOCc4ccccc4)[C@@H]3CC[C@H]2C(=O)N1C[C@@H]1CCCO1`, the z-score is 0.274 (inactive). Same read-out and setting: then `CCOC(=O)[C@H](CC(C)C)NC(=O)CCC1CC(OC(=O)NCc2cccc3ccccc23)CC2(CCCC(COC(=O)NCC3CCCCC3)O2)O1` (stereo partly drawn), with -1.42 (inactive); and `CC(C)=CCCC(C)=CCON=C1C[C@@H](O)[C@@H](O)[C@@H]2[C@@H]3C(=O)N(c4cccc(Oc5ccccc5)c4)C(=O)[C@@H]3CC[C@@H]12`, with -0.991 (inactive). On the same count and under the same terms, in the case of `O=C1[C@H]2[C@H]3[C@H](O)[C@H](O)CC(=NOC[C@@H](O)COCc4ccco4)[C@H]3CC[C@H]2C(=O)N1c1ccc(F)cc1F` it was -2.86 (inactive); in that of `COc1ccc(O[C@@H]2[C@H](O)CO[C@H]2C=Cc2ccccc2)cc1`, -0.878 (inactive); in that of `COC(=O)[C@@H]1CC[C@H](C)[C@@H](c2ccc(C)cc2)N1C(=O)c1ccc(C=NO[C@@H]2O[C@H](COC(C)=O)[C@@H](OC(C)=O)[C@H](OC(C)=O)[C@H]2OC(C)=O)cc1`, -1.56 (inactive).

Turning to `CO[C@H]1COC(=O)[C@H](C)NC(=O)[C@@H](C)COC(=O)[C@H]2CCCN2C(=O)CC=C[C@H]1C`, the z-score is -0.447 (inactive).

For `CC(C)=CCCC(C)=CCON=C1C[C@@H](O)[C@@H](O)[C@@H]2[C@@H]3C(=O)N(c4ccc(F)cc4F)C(=O)[C@@H]3CC[C@H]12`, the z-score is -0.956 (inactive). The same measure, in the same setting: then `COc1cc(O)c(C(=O)C=Cc2ccc3c(c2)OCO3)c(OC)c1`, with -0.00405 (inactive). With `COc1ccc(O[C@H]2C=C[C@@H](c3ccccc3)O[C@@H]2CON=C2[C@H]3CCn4c(=O)n(-c5ccccc5)c(=O)n4[C@H]3[C@H](O)[C@@H]3O[C@H]23)cc1`, the z-score was 1.09 (inactive). Still for that read-out and setting: then `COc1ccc(COC(=O)NN=C2C[C@@H](O)[C@@H](O)[C@@H]3[C@@H]4C(=O)N(Cc5ccccc5)C(=O)[C@@H]4CC[C@H]23)cc1`, with -0.262 (inactive). For the compound `CO[C@H]1COC(=O)[C@@H](C)COC(=O)[C@@H](OCc2ccccc2)C=C[C@@H]1C`, the z-score is 0.232 (inactive).

As for `COc1ccc(O[C@H]2C=C[C@@H](c3ccccc3)O[C@@H]2CON=C(C)CCN2CCc3nc(-c4ccccc4)c(-c4ccccc4)cc3C2)cc1`, the z-score is -0.365 (inactive). The same measure, in the same setting: in the case of `CCN1C(=O)[C@H]2[C@H]3[C@H](O)[C@H](O)CC(=O)[C@H]3CC[C@H]2C1=O` it was 0.691 (inactive); in that of `CCCNC(=O)OC[C@H]1O[C@H](CCON=C(C)C)C=C[C@@H]1Oc1ccc(OC)cc1`, -0.0557 (inactive). Still for that read-out and setting: in the case of `CCOC(=O)NN=C1C[C@@H](O)[C@@H](O)[C@@H]2[C@@H]3C(=O)N(c4ccc(F)cc4F)C(=O)[C@@H]3CC[C@@H]12` it was 0.428 (inactive); in that of `C[n+]1ccc(-c2ccc(CO)cc2)cc1`, 1.29 (inactive).

Source of the values: PubChem BioAssay.
